Source: PubChem BioAssay (NCI)
Where “and” joins values, the source holds several entries; their conditions need not be identical. Equal values may be shown once. Compounds without any hit were thinned out: in the full panel of roughly 83,000, 20% have a hit.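 Growth was measured after 48 h exposure to one concentration of compound in 96-well plates. Values under 10 count as active.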 Calls of active or inactive are those of the source.

Tested on: HL-60(TB) leukemia
Assay: NCI-60 one-dose screen, 48 h (100 = growth as untreated, 0 = no growth, -100 = all killed)
Details: 10 µM unless noted

Row | Structure (SMILES) | growth
1 | Cc1c(C(=O)NCc2ccccc2)[n+](=O)c2cc(F)ccc2n1[O-] | 189% (inactive)
2 | CCOC(=O)CSc1ncnc2c1c(-c1ccccc1)c(-c1ccccc1)n2-c1ccc(C)cc1 | 55.9% (inactive)
3 | C/C(Cc1ccc(Cl)cc1)=C(/c1ccc(Cl)cc1)c1ccc(OCCN(C)C)cc1 | -10.1% (active)
4 | N#Cc1c(-c2ccc(Cl)cc2)c(C#N)c2c(C#N)c(N)nn2c1N | 85.8% (inactive)
5 | Cc1nc2cc(Nc3nc(N4CCOCC4)nc(N4CCN(C)CC4)n3)ccc2n1Cc1ccccc1 | 103% (inactive)
6 | CCOC(=O)c1c(C)c2c(n1C)CSc1cc(C(=O)c3ccccc3)c(=O)[nH]c1-2 | 74.7% [100 µM] (inactive)
7 | C=C1C(=O)O[C@H]2[C@H]1CC/C(COC(=O)N[C@H]1C[C@H](O[C@H]3C[C@](O)(C(=O)CO)Cc4c(O)c5c(c(O)c43)C(=O)c3c(OC)cccc3C5=O)O[C@@H](C)[C@H]1O)=C\CC[C@@]1(C)O[C@@H]21 | -31.2% (active)
8 | Cc1ccc(C)c2c1C(=O)OC2=O | 29.7% (inactive)
9 | Cc1cccc2nnc(-c3ccccc3)n12 | 99% (inactive)
10 | COc1ccccc1C1OC2=Nc3cc(C)c(C)cc3NC2C1=O (stereo not given) | 102% (inactive)
11 | COc1cc(C2NC(=O)C(C#N)=C(Nc3cccc(C)c3)S2)ccc1O (stereo not given) | 84% (inactive)
12 | CNc1cc(-c2cccc(OC(F)(F)F)c2)nc2ccc(N3CCCC3)cc12 | -43% (active) and -44.1% (active) and 1.92% (active)
13 | Cc1ccc(S(=O)(=O)NCCCNc2nccc(-c3c(-c4cccc(F)c4)nc4occn34)n2)cc1 | 44.8% (inactive)
14 | CCCCC1CCCCN1C(=O)OCC (stereo not given) | 128% (inactive)
15 | O=c1[nH]c2cc(Cl)c(Cl)cc2o1 | 120% (inactive)
16 | COc1ccc(-c2nocc2-c2cc(OC)c(OC)c(OC)c2)cc1 | -14.7% (active)
17 | NC1=NC(c2ccccc2)N=C(Nc2ccccc2)N1 (stereo not given) | 95.7% (inactive) and 111% (inactive)
18 | O=C(O)c1ccccc1C(=O)OC1CCCC2CCCC21 (stereo not given) | 104% (inactive)
19 | CC(C)(C)OC[C@@H]1N=C(c2ccc(Br)cc2)Nc2nc3ccccn3c2C1=O | 33.1% (inactive)
20 | C[n+]1ccc(Nc2ccc(NC(=O)c3ccc(Nc4cc[n+](C)c5ccc(N)cc45)cc3)cc2)cc1 | 82.3% (inactive)

Row | Structure (SMILES) | growth
21 | O=C(Nc1ccccc1)OCC(CN1CCCCC1)OC(=O)Nc1ccccc1 (stereo not given) | 69.3% (inactive) and 95% (inactive)
22 | COc1cc(NCCCCCCCNC(C)C)c2nccc(C)c2c1 | 75.1% (inactive) and 102% (inactive)
23 | CN(CCNCc1ccccn1)CCNCc1ccccn1 | 6% (active)
24 | CCN1/C(=C\c2cc[n+](CC)c3ccccc23)C=Cc2ccccc21 | 5.97% (active)
25 | Cc1nnc(/N=C2\NC(=O)/C(=C/c3ccc(N(C)C)cc3)S2)s1 | 99.6% (inactive)
26 | COc1ccc(OC)c(-c2c(C#N)c(-c3cccs3)nc3c2c(-c2ccccc2)nn3-c2ccccc2)c1 | 107% (inactive)
27 | C=C(CBr)[C@@H]1CC[C@]2(COC(C)=O)CC[C@]3(C)[C@H](CC[C@@H]4[C@@]5(C)CCCNC(C)(C)[C@@H]5CC[C@]43C)[C@@H]12 | -8.09% (active)
28 | COc1ccc(/C=C2\CCCC3=C2N=C2SC(C)=CN2C3c2ccc(OC)cc2)cc1 (stereo not given) | 76.2% (inactive)
29 | COc1ccc(-c2cc(=O)c3c(O)cc(O)cc3o2)cc1 | 73.4% (inactive) and 103% (inactive)
30 | Cc1ccc(-c2nc3nc(-c4ccccc4)nc(N4CCNCC4)c3o2)cc1 | -68.4% (active)
31 | COc1cccc(C2=NN3C(C2)c2cc(Br)cc(OC)c2OC32CCN(Cc3ccccc3)CC2)c1 (stereo not given) | 103% (inactive)
32 | C[C@@H]1CCC[C@H]1CC(N)C(=O)O (stereo not given in full) | 112% (inactive)
33 | Cc1c(C(N)=O)sc2ncn(CC(=O)NN=C3CCCCC3)c(=O)c12 | 123% (inactive)
34 | COc1ccc2nc(NC(=O)CSc3nnc4n3S(=O)(=O)c3ccccc3N4c3ccccc3)sc2c1 | -83.2% (active)
35 | CSc1nc(N)c(CNC(C)c2ccccc2)c(=O)n1C (stereo not given) | 81.1% (inactive)
36 | Cc1ccc(OC(=O)c2ccc(Cl)cc2)cc1 | 124% (inactive)
37 | N#C/C(=C\c1ccc(Br)cc1)n1nnc2cccc(F)c21 | -9.67% (active)
38 | COc1cccc(C(=O)NNc2nc(N3CCOCC3)nc(N3CCN(C(c4ccccc4)c4ccccc4)CC3)n2)c1 | 76.4% (inactive)
39 | N=C1C(c2nc(-c3ccc(Br)cc3)cs2)=C(O)CN1CC1CCCO1 (stereo not given) | 98.3% (inactive)
40 | FC(F)(F)c1cccc(-c2[nH]ncc2-c2nnnn2-c2ccccc2)c1 | 3.68% (active)
